# Reference: the supplement of paper PMC8728848
# The full list was thinned out, with the strongest signals kept by preference.
# B1: PX9937F-bfa-516-16-516 (Bacteroides fragilis) (protein)
# chain: LDIDPTSSIADSNYWKTEAQFSTFNVGLHALLRECSFNFFLLGEPRADIYGDVPFGGEATQGMERLPFNTINKENTGISNFAGMYKVINQINLMIAKTKETTVLSEAGKNYYLGEAYGMRAYLYFHLLRSWGDVILYLDYTNGASLDLSNLSKAASPAEEVMKQIKEDITASEKGFGSDYSFKYGRYYWSMAATQMLKGEVYLWSGRQMGGGTADYTTAKTALQSIVSNANVSLQDDFSKVFAYNNKDNSEIIFSIRNAKDEYNMWDDRFRQNLVPQQAYMTSTYCNKEGVSFKDLPEGQLNGLIRLQIRYDLYNKAFRDGDTRKDASMTAVYQKQQDGTVKYIAPFCNKYQGVLLDGASQRSFLNDYPIYRYADCLLLLAEAKALLGEDPTAEINQVRERAYGKEFFEANKATLAYPNDKGDFYTDNKYMSGDEDPLEAILKERMREFMFEGKRWYDLRLLGADYVTKRTSAVATRLLWPINESVLTDNPALKQTPGYQN
# What was measured:
# Assay in all cases: glycan array binding signal (z-score within array); higher = stronger binding
# Conditions in all cases: glycan notation: IUPAC condensed, linker removed
# [1] = target: Gal3S(b1-4)Glc6S
# Procedure, shortened: (§1)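 Arrays were curated from the Consortium for Functional Glycomics database, 3228 in total, and kept only where the protein sequence was available. Binding is expressed as a within-array Z-score. This score was averaged across arrays of the same protein sequence at different concentrations or buffers and across linkers, and negative values can be read as non-binding.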
# [2] = target: GalNAc(a1-3)Gal
# Procedure, shortened: as §1
# [3] = target: GalNAc(b1-3)Gal(a1-4)Gal(b1-4)GlcNAc
# Procedure, shortened: as §1
# [4] = target: GalNAc(b1-4)Gal(b1-4)Glc
# Procedure, shortened: as §1
# [5] = target: GalNAc3S(b1-4)GlcNAc3S
# Procedure, shortened: as §1
# [6] = target: GlcA(b1-3)Gal
# Procedure, shortened: as §1
# [7] = target: GlcNAc(a1-4)Gal(b1-4)GlcNAc(b1-3)Gal(b1-4)Glc
# Procedure, shortened: as §1
# [8] = target: GlcNAc(a1-4)Gal(b1-4)GlcNAc(b1-3)Gal(b1-4)[Fuc(a1-3)]GlcNAc(b1-3)Gal(b1-4)[Fuc(a1-3)]GlcNAc
# Procedure, shortened: as §1
# [9] = target: GlcNAc(b1-3)Gal(b1-4)GlcNAc(b1-2)Man(a1-3)[GlcNAc(b1-3)Gal(b1-4)GlcNAc(b1-2)Man(a1-6)]Man(b1-4)GlcNAc(b1-4)[Fuc(a1-6)]GlcNAc
# Procedure, shortened: as §1
# [10] = target: GlcNAc(b1-3)Gal(b1-4)GlcNAc(b1-3)Gal(b1-4)GlcNAc(b1-3)Gal(b1-4)GlcNAc(b1-2)Man(a1-3)[GlcNAc(b1-3)Gal(b1-4)GlcNAc(b1-3)Gal(b1-4)GlcNAc(b1-3)Gal(b1-4)GlcNAc(b1-2)Man(a1-6)]Man(b1-4)GlcNAc(b1-4)GlcNAc
# Procedure, shortened: as §1
# [11] = target: GlcNAc(b1-3)Gal(b1-4)GlcNAc(b1-6)[Gal(b1-3)]GalNAc
# Procedure, shortened: as §1
# [12] = target: GlcNAc(b1-4)Gal(b1-4)GlcNAc
# Procedure, shortened: as §1
# [13] = target: Kdn(a2-3)Gal(b1-3)GalNAc
# Procedure, shortened: as §1
# [14] = target: Man(a1-2)Man(a1-2)Man(a1-3)Man
# Procedure, shortened: as §1
# [15] = target: Man(a1-3)[Man(a1-6)]Man(a1-6)[Man(a1-3)]Man(b1-4)GlcNAc(b1-4)GlcNAc
# Procedure, shortened: as §1
# [16] = target: Neu5Ac(a2-3)Gal(b1-3)GlcNAc(b1-3)Gal(b1-3)GlcNAc
# Procedure, shortened: as §1
# [17] = target: Neu5Ac(a2-3)Gal(b1-3)[Fuc(a1-4)]GlcNAc(b1-3)Gal(b1-4)[Fuc(a1-3)]GlcNAc
# Procedure, shortened: as §1
# [18] = target: Neu5Ac(a2-3)Gal(b1-4)Glc
# Procedure, shortened: as §1
# [19] = target: Neu5Ac(a2-3)Gal(b1-4)GlcNAc(b1-3)Gal(b1-4)GlcNAc(b1-3)Gal(b1-4)GlcNAc
# Procedure, shortened: as §1
# [20] = target: Neu5Ac(a2-3)Gal(b1-4)GlcNAc(b1-3)[Neu5Ac(a2-3)Gal(b1-4)GlcNAc(b1-6)]GalNAc
# Procedure, shortened: as §1
binder,measurement,setting,value
B1,glycan array binding signal (z-score),[1],-0.009
same,glycan array binding signal (z-score),[2],0.114
same,glycan array binding signal (z-score),[3],1.48
same,glycan array binding signal (z-score),[4],1.77
same,glycan array binding signal (z-score),[5],-0.23
same,glycan array binding signal (z-score),[6],-0.361
same,glycan array binding signal (z-score),[7],-0.323
same,glycan array binding signal (z-score),[8],0.511
same,glycan array binding signal (z-score),[9],1.82
same,glycan array binding signal (z-score),[10],0.988
same,glycan array binding signal (z-score),[11],-0.127
same,glycan array binding signal (z-score),[12],-0.271
same,glycan array binding signal (z-score),[13],-0.345
same,glycan array binding signal (z-score),[14],-0.273
same,glycan array binding signal (z-score),[15],0.247
same,glycan array binding signal (z-score),[16],-0.249
same,glycan array binding signal (z-score),[17],-0.15
same,glycan array binding signal (z-score),[18],-0.325
same,glycan array binding signal (z-score),[19],-0.282
same,glycan array binding signal (z-score),[20],-0.202
